Measured values: PubChem BioAssay

How the values were obtained:
[1] = NFkB reporter suppression in cystic fibrosis bronchial cells – cell-based, uHTS hits, panel, cytotoxicity readout, dose response (AID 624344); conditions: CF bronchial epithelial cells, PAF-induced NFkB reporter inhibition, with PAF, run 1; at 79 µM (top of the series) unless noted
[2] = as above; conditions: CF bronchial epithelial cells, PAF-induced NFkB reporter inhibition, with PAF, run 2; at 79 µM (top of the series) unless noted

## CC1(O)CC(c2ccc(Cl)cc2)=NN1C(=O)c1ccc(Cl)cc1 (configuration not stated)
[1]
  inhibition: 109%
[2]
  inhibition: 78.5%

## O=C(Nc1ccc(N2CCN(C(=O)c3ccccc3F)CC2)cc1)c1cncc(Br)c1
[1]
  inhibition: 112%
[2]
  inhibition: 99.6%

## COC(=O)N1C(=O)[C@@](c2ccccc2)(C(C)C)N1C(=O)OC
[1]
  inhibition: 107%
[2]
  inhibition: 104%

## COc1cccc(-c2ccc3ncnc(NCc4cc(C)cs4)c3c2)c1
[1]
  inhibition: 106%
[2]
  inhibition: 116%

## CC(=C/c1ccccc1)/C=N/n1c(-c2ccncc2)n[nH]c1=S
[1]
  inhibition: 110%
[2]
  inhibition: 103%

## Cc1ccc(S(=O)(=O)Nc2cccc3cccnc23)c([N+](=O)[O-])c1
[1]
  inhibition: 101% [at 39.5 µM]
[2]
  inhibition: 94.2% [at 39.5 µM]

## COc1cc2c(Cc3ccccc3)cncc2cc1O
[1]
  inhibition: 107%
[2]
  inhibition: 96.3%

## Cc1ccc(-n2nnnc2Sc2ccc(S(=O)(=O)NCCN(C)C)cc2[N+](=O)[O-])cc1
[1]
  inhibition: 104%
[2]
  inhibition: 114%

## NC(=O)c1sc2nc3c(c(-c4ccco4)c2c1N)CCCC3
[1]
  inhibition: 114%
[2]
  inhibition: 101%

## CCc1cc(-c2[nH]ncc2-c2ccc(OC)cc2)c(O)cc1O
[1]
  inhibition: 115%
[2]
  inhibition: 104%

## Cn1c(Sc2ccc(Br)cc2)c(C=O)c2ccccc21
[1]
  inhibition: 108%
[2]
  inhibition: 112%

## CCOC(=O)c1[nH]c(C)c(C(=O)N2CCc3ccccc32)c1C
[1]
  inhibition: 34.1%
[2]
  inhibition: 43.6%

## CCCCCCc1cc2cc(C(=O)OCC)c(=O)oc2cc1O
[1]
  inhibition: 106%
[2]
  inhibition: 117%

## COc1ccc(N=Cc2cc3c(cc2O)OC(N)=C(C#N)C3c2ccccc2)cc1 (configuration not stated)
[1]
  inhibition: 76.8%
[2]
  inhibition: 47.7%

## Cc1cnc(NC(=O)CCCc2nc3ccccc3s2)s1
[1]
  inhibition: 101%
[2]
  inhibition: 114%

## CCN1CCN(Cc2ccc(NC(=O)c3ccc(C)c(NC(=O)c4cccc5[nH]ccc45)c3)cc2C(F)(F)F)CC1
[1]
  inhibition: 84.6%
[2]
  inhibition: 77.6%

## COc1ccc(NC(=O)Cn2ncn3nc(-c4ccc(OC)cc4)cc3c2=O)cc1
[1]
  inhibition: 102%
[2]
  inhibition: 107%

## COc1cc(NC(=O)c2csc(-c3ccncc3)n2)cc(C(=O)Nc2cccc(C(F)(F)F)c2)c1
[1]
  inhibition: 102%
[2]
  inhibition: 105%

## O=C(Nc1cccc(S(=O)(=O)N2CCCCC2)c1)Nc1ccc(Cl)cc1Cl
[1]
  inhibition: 103%
[2]
  inhibition: 117%

## COc1ccc2cc3c(N)nn(C(=O)c4ccc(F)cc4)c3nc2c1
[1]
  inhibition: 90%
[2]
  inhibition: 96.1%

## CC1Sc2ccc(Cl)cc2-c2nc(N)ncc21 (configuration not stated)
[1]
  inhibition: 102%
[2]
  inhibition: 108%

## COc1ccc2ncn(-c3ccccc3)c2c1
[1]
  inhibition: 104%
[2]
  inhibition: 101%

## CCCn1c(-c2nonc2N)nc2ccccc21
[1]
  inhibition: 99.6%
[2]
  inhibition: 95.5%

## Nc1ncc(-c2ccccc2)c(-c2ccc(O)cc2O)n1
[1]
  inhibition: 100%
[2]
  inhibition: 112%

## CCC1=Nc2cc(C(=O)NCc3ccco3)ccc2Sc2ccc(C)cc21
[1]
  inhibition: 99.5%
[2]
  inhibition: 92.2%

## CN(C)/C=C/C(=O)c1ccc2noc(-c3ccccc3)c2c1
[1]
  inhibition: 118%
[2]
  inhibition: 105%

## Brc1ccc2ncnc(NCc3ccco3)c2c1
[1]
  inhibition: 109%
[2]
  inhibition: 105%

## Cc1cccc(C)c1NS(=O)(=O)c1ccc(-c2cnc(C3CC3)o2)cc1
[1]
  inhibition: 112%
[2]
  inhibition: 105%

## CNC(=O)c1ccc(NC(=O)C2CCN(c3ncnc4sc(C)c(C)c34)CC2)cc1
[1]
  inhibition: 85.3%
[2]
  inhibition: 72%

## O=C(c1ccc(O)c(Br)c1)c1cc(Br)ccc1O
[1]
  inhibition: 105%
[2]
  inhibition: 109%

## Cc1ccc2occ(/C=N/NC(=O)c3ccccc3Br)c(=O)c2c1
[1]
  inhibition: 94.7%
[2]
  inhibition: 114%

## COc1cc(O)c(CC=C(C)C)c(O)c1C(=O)CCc1ccc(O)cc1
[1]
  inhibition: 112%
[2]
  inhibition: 104%

## COc1ccc2[nH]c3c(c2c1)CCN1C(=O)C(CC(=O)NCCC2=CCCCC2)C[C@H](C(=O)N2CCCCC2)[C@@]31CCc1ccccc1 (some centres not stated)
[1]
  inhibition: 104%
[2]
  inhibition: 40.2% [at 39.5 µM]

## Cc1cccc(C(=O)N[C@H](C(=O)Nc2nc3ccccc3[nH]2)C(C)C)c1
[1]
  inhibition: 101%
[2]
  inhibition: 70.1%

## CCN1CCN(Cc2ccc(NC(=O)c3ccc(C)c(NC(=O)c4csc(-c5ccncc5)n4)c3)cc2C(F)(F)F)CC1
[1]
  inhibition: 107%
[2]
  inhibition: 101%

## CCOC(=O)C1=C(CC)Nc2ccccc2N=C1NC(=O)c1oc2ccccc2c1C
[1]
  inhibition: 111%
[2]
  inhibition: 91.5%

## c1ccc2c(-c3ccc4nncn4c3)cncc2c1
[1]
  inhibition: 92.3%
[2]
  inhibition: 79%

## Fc1ccc(Nc2ccnc(Nc3ccc(F)cc3)n2)cc1
[1]
  inhibition: 113%
[2]
  inhibition: 101%

## CC(C)(C)OC(=O)NCCCCCNC(=O)c1nc[nH]c1C(=O)NCC(=O)OCc1ccccc1
[1]
  inhibition: 111%
[2]
  inhibition: 101%

## Cc1nc(N)c(C#N)c(-c2cccnc2)c1-c1ccccc1
[1]
  inhibition: 93.9%
[2]
  inhibition: 80%

## C/C(=N/NC(=O)c1cccs1)c1ccc(NC(=O)COc2ccc(Cl)cc2)cc1
[1]
  inhibition: 87%
[2]
  inhibition: 72.9%
